Data published in the supplement of paper PMC10646978.
± gives the standard deviation.

Key:
Conditions in all cases: modulator concentration 10 µM
[1] = test system: RAW-Dual (murine macrophage reporter line); experiment: NF-kB reporter (SEAP) activity fold change vs agonist alone; higher = enhanced NF-kB activity
In short: (§1)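 In 384-well plates holding 50 000 RAW-Dual murine macrophage reporter cells per well, compound at 10 μM final was pre-incubated for 1 hour at 37 °C, after which a PRR agonist was added overnight. Supernatant SEAP read with QUANTI-Blue at 620 nm absorbance reported NF-κB, and Lucia luciferase read with QUANTI-Luc luminescence reported IRF. Fold change values come from dividing each reporter signal by the mean of agonist-only control wells on the same plate, averaged over replicate plates with propagated errors.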

[2] = test system: RAW-Dual (murine macrophage reporter line); experiment: IRF reporter (Lucia luciferase) activity fold change vs agonist alone; higher = enhanced IRF activity
In short: as §1

[3] = test system: RAW-Dual (murine macrophage reporter line); experiment: viability score (confluency relative to resting cells, overnight) (fraction); higher = more viable, active = viable (0.7 or more)
In short: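 Two confluency masks, generated with IncuCyte software over all imaged wells, were applied to IncuCyte images of RAW-Dual macrophages. The cells, in 384-well plates, had been exposed overnight to 10 μM final compound. The viability score is confluency as a fraction of resting cells, and a compound met the cutoff only with both masks above 70% of resting cells.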

[4] = agonist: CpG ODN 1826 0.5 ug/mL

Row | Structure (SMILES) | NF-kB reporter [1, 4] | NF-kB reporter ([1]; agonist: LPS 0.1 ug/mL) | NF-kB reporter ([1]; agonist: MPLA […]) | IRF reporter ([2]; agonist: 3'3'-cGAMP 10 ug/mL) | IRF reporter ([2]; agonist: LPS 0.1 ug/mL) | IRF reporter ([2]; agonist: MPLA […]) | viability score [3]
1 | CCOc1ccc2c(c1)C(c1ccccc1C(F)(F)F)CC(=O)N2 (configuration not stated) | 1.02 ± 0.17 | 1.05 ± 0.091 | 1.03 ± 0.1 | 1.09 ± 0.046 | 1.43 ± 0.33 | 1.57 ± 0.23 | 0.995 (active)
2 | C#CCCCCCCCCCCCC(=O)CC(O)COC(C)=O (configuration not stated) | 0.822 ± 0.073 | 0.338 ± 0.034 | 0.808 ± 0.022 | 0.176 ± 0.019 | 0.878 ± 0.098 | 0.81 ± 0.15 | 0.849 (active)
3 | O=C(NCc1nc(C2CCCCC2)cs1)c1ccc(F)cc1 | 0.898 ± 0.05 | 1.16 ± 0.11 | 0.918 ± 0.047 | 1.03 ± 0.063 | 1.26 ± 0.094 | 1.1 ± 0.09 | 0.931 (active)
4 | COc1c(OC)c2occc2c2oc(=O)ccc12 | 1.14 ± 0.32 | 0.86 ± 0.083 | 0.941 ± 0.059 | 0.551 ± 0.018 | 0.586 ± 0.17 | 0.67 ± 0.07 | 0.968 (active)
5 | Cc1ccc(S(=O)(=O)n2nnc3ccccc32)cc1C | 1.07 ± 0.11 | 1.04 ± 0.092 | 0.991 ± 0.034 | 0.928 ± 0.059 | 0.982 ± 0.14 | 1 ± 0.23 | 1 (active)
6 | Cc1ccc(Cn2c(N)nc3ccccc32)cc1 | 0.363 ± 0.067 | 1.21 ± 0.12 | 1.09 ± 0.098 | 1.07 ± 0.07 | 1.09 ± 0.23 | 1.37 ± 0.14 | 0.702 (active)
7 | O=S(=O)(NN=Cc1c[nH]c2ccccc12)c1ccc(Cl)cc1 | 0.627 ± 0.053 | 0.619 ± 0.029 | 0.844 ± 0.078 | 0.0905 ± 0.0084 | 1.32 ± 0.11 | 1.31 ± 0.13 | 0.962 (active)
8 | O=S(=O)(c1cccc2ccccc12)n1nnc2ccccc21 | 1.01 ± 0.092 | 1.03 ± 0.068 | 1.05 ± 0.08 | 1.09 ± 0.29 | 1.04 ± 0.065 | 0.995 ± 0.067 | 1 (active)
9 | COc1ccc(OCCSc2nc3ccccc3n2CCO)cc1 | 1.01 ± 0.094 | 1.09 ± 0.12 | 1.09 ± 0.031 | 1.35 ± 0.55 | 1 ± 0.063 | 1.05 ± 0.14 | 0.992 (active)
10 | CCc1ccc(CCOc2ccc(CC3SC(=O)NC3=O)cc2)nc1.Cl (configuration not stated) | 1.34 ± 0.27 | 1.04 ± 0.12 | 0.983 ± 0.062 | 0.736 ± 0.028 | 1.22 ± 0.18 | 1.19 ± 0.097 | 0.997 (active)
11 | CN(C)C1C(O)=C(C(N)=O)C(=O)C2(O)C(O)=C3C(=O)c4c(O)ccc(Cl)c4C(O)C3CC12.Cl (configuration not stated) | 1.37 ± 0.35 | 1.1 ± 0.067 | 1.01 ± 0.067 | 0.894 ± 0.038 | 1.19 ± 0.14 | 1.08 ± 0.15 | 0.991 (active)
12 | CNCCc1ccccn1.Cl.Cl | 1.19 ± 0.36 | 0.956 ± 0.18 | 0.964 ± 0.08 | 0.946 ± 0.05 | 1.01 ± 0.31 | 1 ± 0.13 | 0.997 (active)
13 | CN(C)C/C=C/C(=O)Nc1cc2c(Nc3ccc(F)c(Cl)c3)ncnc2cc1O[C@H]1CCOC1 | 0.0842 ± 0.0066 | 0.28 ± 0.053 | 0.266 ± 0.033 | 0.0559 ± 0.0049 | 0.0747 ± 0.015 | 0.0463 ± 0.0039 | 0.56 (inactive)
14 | O=C(NCCN1C(=O)c2ccccc2C1(O)c1ccc(Cl)cc1)Nc1ccccc1 (configuration not stated) | 1.28 ± 0.1 | 0.219 ± 0.011 | 0.22 ± 0.02 | 0.841 ± 0.045 | 0.0475 ± 0.0035 | 0.0497 ± 0.0069 | 0.73 (active)
15 | CCOC(=O)N(CC(=O)OC)CP(=O)(O)C(Cc1ccccc1)C(=O)O (configuration not stated) | 0.988 ± 0.058 | 1.02 ± 0.07 | 0.969 ± 0.069 | 1.03 ± 0.045 | 1.41 ± 0.21 | 1.07 ± 0.095 | 1 (active)
16 | C[C@H]1[C@@H](OC(=O)CCC(=O)O)O[C@@H]2O[C@]3(C)CC[C@H]4[C@H](C)CC[C@@H]1[C@@]24OO3 | 1.02 ± 0.071 | 1.12 ± 0.11 | 0.95 ± 0.043 | 0.934 ± 0.11 | 1.11 ± 0.14 | 1.06 ± 0.25 | 1 (active)
17 | CCC[C@@H]1C[C@@H](C(=O)N[C@@H]([C@H]2O[C@H](SC)[C@H](OP(=O)(O)O)[C@@H](O)[C@H]2O)[C@H](C)Cl)N(C)C1 | 0.953 ± 0.08 | 0.954 ± 0.059 | 0.952 ± 0.043 | 0.972 ± 0.073 | 1.01 ± 0.09 | 1.15 ± 0.092 | 1 (active)
18 | N#CC[C@@H](C1CCCC1)n1cc(-c2ncnc3[nH]ccc23)cn1 | 1.95 ± 0.28 | 0.915 ± 0.29 | 0.914 ± 0.051 | 0.164 ± 0.0051 | 0.359 ± 0.081 | 0.595 ± 0.067 | 0.999 (active)
19 | CCOc1ccc(CC(=O)N2C3C=CCC2CC3)cc1 (configuration not stated) | 0.942 ± 0.1 | 1.09 ± 0.1 | 1.01 ± 0.061 | 1.02 ± 0.047 | 1.22 ± 0.16 | 1.31 ± 0.47 | 0.971 (active)
20 | Cc1ccc(C(=O)c2ccc(CC(=O)O)n2C)cc1 | 0.949 ± 0.071 | 1.01 ± 0.064 | 1.02 ± 0.048 | 0.995 ± 0.086 | 0.993 ± 0.1 | 1.02 ± 0.092 | 1 (active)
21 | Cc1ccc(-n2ncc3c(=O)n(CC=Cc4ccccc4)cnc32)cc1C | 0.969 ± 0.086 | 1.1 ± 0.089 | 0.96 ± 0.091 | 1.03 ± 0.061 | 1.19 ± 0.12 | 1.06 ± 0.34 | 0.984 (active)
22 | O=C(CCc1csc(NC(=O)c2ccco2)n1)Nc1ccc(Cl)cc1 | 0.9 ± 0.069 | 0.87 ± 0.071 | 0.973 ± 0.097 | 0.883 ± 0.045 | 1.44 ± 0.23 | 1.55 ± 0.43 | 0.974 (active)
23 | COc1cc(Cl)c(C)cc1NC(=O)c1ccccc1Cl | 0.906 ± 0.26 | 1.11 ± 0.062 | 1.4 ± 0.22 | 0.914 ± 0.042 | 0.991 ± 0.15 | 1.1 ± 0.12 | 0.981 (active)
24 | CN(C)[C@@H](CCOc1cccc2ccccc12)c1ccccc1.Cl | 0.603 ± 0.11 | 1.01 ± 0.17 | 0.66 ± 0.044 | 0.47 ± 0.015 | 1.25 ± 0.11 | 0.854 ± 0.068 | 0.178 (inactive)
25 | Cc1occc1C(=O)Nc1ccc(F)c(F)c1 | 1.07 ± 0.12 | 0.998 ± 0.16 | 1.11 ± 0.055 | 0.704 ± 0.042 | 1.07 ± 0.081 | 1.46 ± 0.14 | 0.927 (active)
26 | CCOC(=O)C1=C(N)OC(C)=C(C(=O)OC)C1c1cccnc1 (configuration not stated) | 1.16 ± 0.085 | 1.11 ± 0.081 | 1.16 ± 0.074 | 1.21 ± 0.04 | 1.12 ± 0.12 | 1.09 ± 0.095 | 0.988 (active)
